In PubChem BioAssay (Tox21):
Results filed as inconclusive are left out. A call without a number means that no potency is given here. Unmarked numbers belong to inactive results. Activity calls are given as the source filed them. Calls come from the whole dose curve; as a rule, active = well fitted cell-killing curve with a large enough effect in the repeat runs; inconclusive = weak or mixed curves, or effect the other way; inactive = flat fitted curve, though single readings scatter.

Assay: qHTS assay to identify small molecule antagonists of the androgen receptor (AR) signaling pathway using the MDA cell line in the presence of 0.5 nM R1881 - cell viability counter screen (AID 1259242); note: nearly all actives have a fitted effect of over 45% in size
Settings: MDA-kb2 viability, CellTiter-Fluor protease fluorescence, 16 h; series mostly up to 92.4 µM
Text: U.S. Tox21 Program National Center for Advancing Translational Sciences [NCATS] NIH Chemical Genomics Center [NCGC] U.S. Environmental Protection Agency [EPA] National Institutes of Environmental Health Sciences [NIEHS] National Toxicology Program [NTP] U.S. Food and Drug Administration [FDA] Tox21 Assay Overview: Androgen receptor (AR) is an important member of the nuclear receptor family. Its signaling plays a critical role in AR-dependent prostate cancer and other androgen related diseases. Considerable attention has been given in the past decades to develop methods to study and screen for the environmental chemicals that have the potential to interfere with metabolic homeostasis, reproduction, developmental and behavioral functions. Therefore AR binding assay for screening androgen antagonists can be used to identify potential endocrine disruptors. MDA-kb2 cells (from ATCC, deposited by Wilson et al.) were used to screen for AR inhibitors against Tox21 compound libraries. These cells are human breast carcinoma cells that were stably transfected with a luciferase reporter gene under control of the MMTV promoter that contains response elements for both androgen receptor (AR) and glucocorticoid receptor (GR). The current screening for identification of AR inhibitors against Tox21 libraries used lower concentration of (0.5 nM) R1881 as a stimulator. The cytotoxicity of the Tox21 compound libraries against MDA-kb2 cell line was tested by measuring live-cell protease activity using CellTiter-Fluor assay in the same wells.
Tox21 Assay Protocol Summary: MDA-kb2 cells (cells cultured without CO2) were dispensed at 3,000 cells/well in 4 uL of culture medium into white wall/solid-bottom 1536-well plates (Corning Life Sciences, Corning, NY) using a Multidrop Combi (ThermoFisher Scientific, Waltham, MA) dispenser. After the assay plates were incubated at a 37C and 0% CO2 for 5 hr, 23 nL of compounds dissolved in DMSO, positive controls or DMSO only was transferred to the assay plate by a Pintool station (Kalypsys, San Diego, CA). The transfer of compounds was followed by the addition of 1 uL of 0.5 nM (final concentration) agonist (R1881)/culture medium using a Flying Reagent Dispenser (FRD, Aurora Discovery, San Diego, CA). The plates were incubated at 37C and 0% CO2 for 16 hr. For cytotoxicity assay, 1 uL of CellTiter-Fluor reagent (Promega Corporation, Madison, WI) was added to each well using the FRD and after 30 min incubation at 37C and 0% CO2, The fluorescence intensity was measured using ViewLux plate reader (PerkinElmer, Shelton, CT).
Potency is the fitted concentration of half-maximal effect.

Row | Structure (SMILES) | Potency | viability change, negative = cytotoxic
1 | Cn1ccnc1 | inactive | –
2 | C=C(C)C1CCC(C)CC1O (stereo not given) | inactive | –
3 | Cc1c[nH]c(=O)[nH]c1=O | inactive | –
4 | CC(C=O)c1ccccc1 (stereo not given) | inactive | –
5 | Brc1cc(Br)cc(Br)c1 | inactive | –
6 | N#Cc1ccc(C/C(=N/NC(=O)Nc2ccc(OC(F)(F)F)cc2)c2cccc(C(F)(F)F)c2)cc1 | inactive | –
7 | CC(C)(C)c1ccc(OC2CCCCC2O)cc1 (stereo not given) | inactive | –
8 | CCCCC/C=C\C=C\C(=O)OCC | inactive | –
9 | CC(C)(C)c1cc(CCC(=O)OCCSCCOC(=O)CCc2cc(C(C)(C)C)c(O)c(C(C)(C)C)c2)cc(C(C)(C)C)c1O | inactive | –
10 | CCCCCCCCCCCC(=O)Cl | inactive | –
11 | COc1c(Br)cc(Br)c(C)c1Br | inactive | –
12 | O=[N+]([O-])c1ccc(O)c2ncccc12 | 9.44 µM (active) | –
13 | CCOc1nc(F)cc2nc(S(=O)(=O)Nc3c(Cl)cccc3C(=O)OC)nn12 | inactive | –
14 | C/C(=N\[Si](C)(C)C)O[Si](C)(C)C | inactive | –
15 | Oc1cccc2c(O)cccc12 | inactive | –
16 | Cn1c(=O)[nH]c2ncn(C)c2c1=O | inactive | –
17 | C=COCCCC | inactive | –
18 | Cc1cc(F)ccc1-c1cc(N2CC[C@@H](O)[C@H]2CO)ncc1N(C)C(=O)C(C)(C)c1cc(C(F)(F)F)cc(C(F)(F)F)c1 | inactive | –
19 | CC1(C)[C@H]2CC[C@]1(C)C(=O)C2 | inactive | –
20 | Nc1cccnc1N | inactive | –

Row | Structure (SMILES) | Potency | viability change, negative = cytotoxic
21 | O=C(c1ccccc1)c1ccc(Cl)cc1 | inactive | –
22 | CN1CCN(C)CC1 | inactive | –
23 | CCN(CC)c1ccc2c(c1)Oc1cc(N(CC)CC)ccc1C21OC(=O)c2ccccc21 | 10.6 µM (active) | –
24 | Nc1c(Br)cc([N+](=O)[O-])cc1Br | inactive | –
25 | Clc1cccc(Cl)n1 | inactive | –
26 | Cc1cc(C)c(O)c(C(C)(C)C)c1 | inactive | –
27 | CCCCCCCCCCCCN1CCCC1=O | inactive | –
28 | C=Cc1ccncc1 | inactive | –
29 | O=C(Nc1ccc([N+](=O)[O-])cc1)Nc1ccc([N+](=O)[O-])cc1 (tested in a mixture with another compound) | inactive | –
30 | COC(=O)c1ccc([N+](=O)[O-])cc1 | inactive | –
31 | Cc1ccc(Cl)c(N)c1Cl | inactive | –
32 | CCCOC(=O)c1ccc(O)cc1 | inactive | –
33 | NCc1ccco1 | inactive | –
34 | CC1CCC(C(C)(C)O)CC1 (stereo not given) | inactive | –
35 | CSc1nnc(C(C)(C)C)c(=O)[nH]1 | inactive | –
36 | O=S(=O)(c1ccc(OCc2ccccc2)cc1)c1ccccc1O | inactive | –
37 | COc1cc2ncnc(Nc3cccc(Cl)c3)c2cc1OC | – | -6.19% [at 19 µM]
38 | CC(C)=NNC(N)=S | inactive | –
39 | O=c1cc[nH]cc1 | inactive | –
40 | [Cl][Sc]([Cl])[Cl] | inactive | –
